Calls of active or inactive are those of the source. How the source made its calls: active means hit-call score of the fitted dose curve at least 0.9, where 1 is the maximum; inactive means score below 0.9.

Read-out in the assay: Matrix Metallopeptidase 9 (MMP9), MMP9 (gene 4318)
The assay can be described thus: BSK_KF3CT_MMP9: BioMAP Diversity Plus: KF3CT Assay for Matrix Metallopeptidase 9 (MMP9) Biomarker Activity (AID 2283074). To be noted: primary human keratinocytes with fibroblasts; actives raise or lower the signal. The protocol:
BSK_KF3CT is a cell-based, multiplexed-readout assay that uses keratinocytes and foreskin fibroblasts, a human skin primary cell co-culture, with measurements taken at 24 hours after chemical dosing in a 96-well plate.BSK_KF3CT_MMP9 is an assay component measured in the BSK_KF3CT assay. It measures MMP-9 antibody related to regulation of gene expression using ELISA technology.Data from the assay component BSK_KF3CT_MMP9 was analyzed into 1 assay endpoint. This assay endpoint, BSK_KF3CT_MMP9, was analyzed with bidirectional fitting relative to DMSO as the negative control and baseline of activity. Using a type of binding reporter, gain or loss-of-signal activity can be used to understand changes in the signaling as they relate to the gene MMP9. Furthermore, this assay endpoint can be referred to as a primary readout, because this assay has produced multiple assay endpoints where this one serves a signaling function. To generalize the intended target to other relatable targets, this assay endpoint is annotated to the protease intended target family, where the subfamily is matrix metalloproteinase.
The levels of cell surface (or secreted, indicated by the prefix "s") biomarker endpoints were measured by ELISA. Overt cytotoxicity to cells in confluent adherent cultures (all systems other than the BT system) was assessed by measuring total protein levels using sulforhodamine B (SRB) staining in parallel cultures at the time of biomarker measurements, indicated as SRB endpoints. For proliferation assays for adherent cell types, individual cell types are cultured at sub-confluence and relative cell numbers quantified by SRB staining at time points optimized for each system (48 h: 3C and CASM3C systems; 72 h: BT and HDF3CGF systems; 96 h: SAg system). SRB was performed by staining cells with 0.1% SRB after fixation with 10% TCA and reading wells at 560 nm.Viability and proliferation of PBMC (T cells) was quantified by Alamar Blue reduction for the SAg and BT systems. For PBMC viability (referred to as PBMC Cytotoxicity within the assay endpoint names), cells were plated (75,000/well in a 96-well plate) and then chemical samples added for 1 h before addition of activators, SEB and TSST-1 (20 ng/mL final concentration each). Cells were incubated for 90 h. Then, Alamar Blue (20 uL/well) (Invitrogen, Cat DAL1100) was added for 6 h, and the plates were read with a fluorescence microplate reader at 546/580 nm (excitation/emission). For PBMC proliferation, cells were plated and activated as above but incubated for only 16 h prior to addition of Alamar Blue. Plates were read after 6 h.
As for `O=C(O)CCN(C1(C(=O)NO)CCCC1)S(=O)(=O)c1ccc(Oc2ccc(F)cc2)cc1`, the result was inactive.

As to `CCCN(C1CCN(C(=O)C2CCNCC2)CC1)[C@@H]1CCc2ccc(OC)cc2C1`, the result was inactive.

Take `CNCc1ccc(NC(=O)c2c[nH]c3c2C(=O)CCC3)cc1`: the result was inactive.

`CCCCCCCCO`: the outcome was inactive.

On to `O=C(OC[C@H]1O[C@@H](OC(=O)c2cc(O)c(O)c(OC(=O)c3cc(O)c(O)c(O)c3)c2)[C@H](OC(=O)c2cc(O)c(O)c(OC(=O)c3cc(O)c(O)c(O)c3)c2)[C@@H](OC(=O)c2cc(O)c(O)c(OC(=O)c3cc(O)c(O)c(O)c3)c2)[C@@H]1OC(=O)c1cc(O)c(O)c(OC(=O)c2cc(O)c(O)c(O)c2)c1)c1cc(O)c(O)c(OC(=O)c2cc(O)c(O)c(O)c2)c1`, for which the AC50 was 6.1 µM (active).

Take `CC(=O)OCCC(C)C`: the outcome was inactive.

`CNS(=O)(=O)c1cc(C(=O)N2CCC(CCN3C4CCC3CC(n3c(C)nc5ccccc53)C4)(c3cccc(F)c3)CC2)c(Cl)cc1F` (stereo not given): the AC50 is 20 µM (active).

With `Cc1ccc(S(=O)(=O)O)cc1C`, the result was inactive.

As for `O=C(O)c1cc(N=Nc2ccc(S(=O)(=O)Nc3ccccn3)cc2)ccc1O`, the outcome was inactive.

With `CC1(C)C(=O)N(Br)C(=O)N1Br`, the result was inactive.

For the compound `CC(C)(O)c1coc(S(=O)(=O)NC(=O)Nc2c3c(cc4c2CCC4)CCC3)c1`, the outcome was inactive.

In the case of `CCCCCCc1ccc(O)cc1O`, the AC50 is 34.1 µM (active).

As for `CCCCC(CC)COC(=O)c1ccc(C(=O)OCC(CC)CCCC)cc1` (stereo not given), the result was inactive.

For `O=C(NS(=O)(=O)/C=C/c1ccccc1)c1ccc(F)cc1Cl`, the result was inactive.

For the compound `CN(C)c1ccc(N=NS(=O)(=O)O)cc1`, the outcome was inactive.

`Cc1[nH]cnc1C[C@H]1CCc2c(C)c3ccccc3n2C1=O`: the result was inactive.

On to `COCCOCCOCCOC`, for which the result was inactive.

Regarding `CC[C@H]1OC(=O)[C@H](C)[C@@H](O[C@H]2C[C@@](C)(OC)[C@@H](O)[C@H](C)O2)[C@H](C)[C@@H](O[C@@H]2O[C@H](C)C[C@H](N(C)C)[C@H]2O)[C@](C)(O)C[C@@H](C)C(=O)[C@H](C)[C@@H](O)[C@]1(C)O`, the outcome was inactive.

Turning to `COc1ccc(-n2nc(C(F)F)cc2-c2ccc(S(C)=O)cc2)cc1` (stereo not given), the result was inactive.

In the case of `O=C(O)CC(O)C(=O)O` (stereo not given), the result was inactive.

`CC(C)=CCCC(C)=CC=O`: the result was inactive.

In the case of `CC[C@H]1CC[C@H](NCc2cc3c(cc2OC)[C@H]2C[C@H]2C(=O)N3C)[C@H](c2ccccc2)N1`, the result was inactive.

Regarding `Cn1c(=O)cc(Oc2ccc(F)cc2F)c2cnc(NCC(C)(C)O)nc21`, the outcome was inactive.

As to `CC(C)CC(C)(O)C#CC(C)(O)CC(C)C` (stereo not given), the outcome was inactive.

As for `Cc1ccc(O)cc1`, the result was inactive.

Regarding `O=C(CCCCCCCCc1cccnc1)N1CCC(C=C(c2ccccc2)c2ccccc2)CC1`, the AC50 is 7.47 µM (active).

On to `CCNc1ccccc1`, for which the outcome was inactive.

Regarding `CCOCCO`, the result was inactive.

For `COc1ccc(/C=C/S(=O)(=O)NC(=O)c2ccc(C)cc2Cl)cc1`, the outcome was inactive.

For the compound `O=P(OC(CCl)CCl)(OC(CCl)CCl)OC(CCl)CCl`, the outcome was inactive.

As to `CCOC(=O)CC(CC(=O)OCC)(OC(C)=O)C(=O)OCC`, the result was inactive.

Turning to `CN(C)c1ccc(Cc2ccc(N(C)C)cc2)cc1`, the outcome was inactive.

Regarding `CC(C)=CCCC(C)CCO` (stereo not given), the result was inactive.

`CCN(C(=O)c1cc(C)cc(OC[C@H](C)Nc2ccncc2)c1)C(C)C`: the result was inactive.

As for `Cc1ccc(N)cc1O`, the outcome was inactive.

As for `Cn1cnc([N+](=O)[O-])c1Sc1ncnc2nc[nH]c12`, the outcome was inactive.

Regarding `CC/C(=C\C(=N/O)C(N)=O)C(C)[N+](=O)[O-]` (stereo not given), the outcome was inactive.

For `Oc1ccc2c(c1)-c1ccccc1C2`, the result was inactive.

On to `CCOCCOCCOCCO`, for which the outcome was inactive.

Turning to `CCC(C)(C)C(=O)O[C@H]1C[C@@H](C)C=C2C=C[C@H](C)[C@H](CC[C@@H]3C[C@@H](O)CC(=O)O3)[C@H]21`, the AC50 is 31.6 µM (active).

As usually defined, the AC50 is the concentration at which the activity in the assay is half-maximal.

The record behind these values is PubChem BioAssay (EPA / NIEHS).
